{
  "source": "ChEMBL document CHEMBL4513216",
  "about": "“Probing the Open Global Health Chemical Diversity Library for Multistage-Active Starting Points for Next-Generation Antimalarials” (ACS Infect Dis, 2020)",
  "note": "The campaign covered roughly 69,000 compounds. About 8,600 (12%) showed an effect of 50% or more. This is one part of a sample in which strong results are shown more often than they occur.",
  "data": [
    {"test_system": "Plasmodium berghei", "assay": "Screen against P. berghei liver stage (PbLuc), transformed with Luciferase, at 10uM", "type": "functional, HepG2", "conditions": "tested at 10 uM", "units": {"INHIBITION": "%"}, "values": [
      {"molecule": "CCC(N)c1ccccc1OCC(=O)N1CCCC1", "note": "(stereo unspecified)", "INHIBITION": -42.3},
      {"molecule": "Cn1ccnc1CN1CC[C@@H](NS(C)(=O)=O)[C@@H]1Cc1ccccc1", "INHIBITION": 45.1},
      {"molecule": "CNC(=O)c1nc(COc2c(C)occc2=O)no1", "INHIBITION": -11.9},
      {"molecule": "Cc1ccc(CN2CCc3c(nnn3C)C2COCc2ccccc2)s1", "note": "(stereo unspecified)", "INHIBITION": 59.3},
      {"molecule": "CO[C@@H]1CCC[C@@H](NC(=O)c2cccc(F)c2)[C@H]1O", "INHIBITION": 28.2},
      {"molecule": "NC(=O)N1CCC2(CC1)CC(=O)N(CC1CCCO1)c1ccccc12", "note": "(stereo unspecified)", "INHIBITION": 54.3},
      {"molecule": "Cc1ccc(-c2nc(CCNC(=O)NC3CCN(C)CC3)co2)cc1", "INHIBITION": -9.14},
      {"molecule": "Cn1cc(-c2cnc(-c3ccnn3C)nc2)cc1C(=O)NC1CC1", "INHIBITION": 24.6},
      {"molecule": "Cn1cc(C(=O)NC[C@H]2OC[C@@H]3CCN(C4CCOCC4)C[C@@H]32)cn1", "INHIBITION": 45.8},
      {"molecule": "CN1C(=O)CC(c2ccncc2)C12CCN(c1ncccn1)CC2", "note": "(stereo unspecified)", "INHIBITION": 29.4},
      {"molecule": "N#Cc1ccc(C(=O)N2CC[C@H]3[C@H]2CCN3CC2CCOCC2)cc1", "INHIBITION": -13.4},
      {"molecule": "O=C(CN1CCC(OCC2CCCO2)CC1)NCC(F)(F)F", "note": "(stereo unspecified)", "INHIBITION": 1.2},
      {"molecule": "Cc1ccccc1NC(=O)N1CC[C@@H]2CN(CC(C)C)S(=O)(=O)[C@@H]2CC1", "INHIBITION": -13.4},
      {"molecule": "CCN1CCN(c2ccc(C(=O)NCCOC)cc2F)CC1", "INHIBITION": 76.7},
      {"molecule": "CC(C)Nc1ncnc2c1CCN(c1cc(C(F)(F)F)ncn1)CC2", "INHIBITION": 60.3},
      {"molecule": "COCC1CN(C(=O)c2cccc(C)n2)Cc2nccn2C1", "note": "(stereo unspecified)", "INHIBITION": 24},
      {"molecule": "CNc1cc(C2CN(C(=O)c3cnn(C)c3)CCO2)nc(C)n1", "note": "(stereo unspecified)", "INHIBITION": 25.8},
      {"molecule": "COCC(=O)N1CCC(c2nc3ccc(-c4ccccc4)cn3n2)CC1", "INHIBITION": -28.2},
      {"molecule": "Cc1cccc(CN2CCc3nnc(Cn4cccc4)n3CC2)n1", "INHIBITION": 23.5},
      {"molecule": "N#Cc1cccnc1NCc1ccc(S(=O)(=O)NC2CC2)cc1", "INHIBITION": -15.2},
      {"molecule": "COCCCNC(=O)c1c(-n2cnnn2)sc2c1CCC2", "INHIBITION": 30.8},
      {"molecule": "CNC(=O)c1cccc(C2CNCCN2C(=O)c2cccc(F)c2)c1", "note": "(stereo unspecified)", "INHIBITION": 44.8},
      {"molecule": "Cc1ccc(Cn2ccc(NS(C)(=O)=O)n2)cc1", "INHIBITION": -36.5},
      {"molecule": "c1c2c(nn1CC1CCOCC1)C(CNC1CCOCC1)OCC2", "note": "(stereo unspecified)", "INHIBITION": -44.2},
      {"molecule": "O=C(C[C@@H]1COC[C@H]2CN(Cc3cccnc3)C[C@@H]12)N1CCOCC1", "INHIBITION": 19.5},
      {"molecule": "O=C(c1ccc2nccnc2c1)N1CCN(CCO)[C@@H]2CS(=O)(=O)C[C@@H]21", "INHIBITION": 41.5},
      {"molecule": "CC(C)(C)n1nnnc1CN(CCc1ccccc1)Cc1ccccc1", "INHIBITION": 65.7},
      {"molecule": "CCN(Cc1c(C)nn(CC)c1C)S(=O)(=O)c1cnn(C)c1", "INHIBITION": 11.8},
      {"molecule": "CCC=C(C)C(=O)NCc1ccnc(OC2CCOCC2)c1", "INHIBITION": 56},
      {"molecule": "CS(=O)(=O)N1CCCC(C(=O)Nc2cnn(COCC(F)(F)F)c2)C1", "note": "(stereo unspecified)", "INHIBITION": 4.08},
      {"molecule": "Oc1ccc(CCC2CCCCN2Cc2noc(C3CC3)n2)cc1", "note": "(stereo unspecified)", "INHIBITION": 26.5},
      {"molecule": "COCCC(=O)N1C[C@@H](c2ccccc2F)[C@@]2(CCCC(=O)N2)C1", "INHIBITION": 29.5},
      {"molecule": "Cc1nc[nH]c1CN(Cc1ccc(F)cc1)C1CC(C)(C)NC(C)(C)C1", "INHIBITION": 42.4},
      {"molecule": "Cc1cc(Nc2cnccn2)nc(C2CCCN(CCO)C2)n1", "note": "(stereo unspecified)", "INHIBITION": 1.62},
      {"molecule": "COCCCC1(C(=O)O)CCCN(C(=O)c2ccc(C(C)C)[nH]c2=O)C1", "note": "(stereo unspecified)", "INHIBITION": 30.4},
      {"molecule": "Cc1ccc(-c2c[nH]c([C@@H]3COCCN3Cc3ncc[nH]3)n2)cc1", "INHIBITION": 46.6},
      {"molecule": "CCn1ccc(NC(=O)CCn2nc(C)c3ccccc32)n1", "INHIBITION": -21.3},
      {"molecule": "CC(C)N(C)C(=O)c1ccc(CNc2ccncc2Cl)cc1", "INHIBITION": 97.1},
      {"molecule": "COc1ccc(C(C)NCCc2ccc(NC(C)=O)cc2)c(OC)c1", "note": "(stereo unspecified)", "INHIBITION": 1.56},
      {"molecule": "Oc1cc(C2CCCCN2Cc2cccs2)nc(-c2ccccn2)n1", "note": "(stereo unspecified)", "INHIBITION": 86.3},
      {"molecule": "COCC1c2nnn(C)c2CCN1C(=O)Cc1ccccn1", "note": "(stereo unspecified)", "INHIBITION": -21.3},
      {"molecule": "Cc1ncsc1CN1C[C@@H](O)[C@](O)(CNC(=O)c2ccccn2)C1", "INHIBITION": 18.9},
      {"molecule": "CC(=O)N1CCC2(C1)c1ccccc1S(=O)(=O)N2Cc1ccccc1", "note": "(stereo unspecified)", "INHIBITION": 6.72},
      {"molecule": "CN1CC[C@H](N(C)Cc2ccccc2)C[C@H](O)C1", "INHIBITION": 18.4},
      {"molecule": "CN1C[C@@H](C(=O)NC2CCCC2)[C@@]2(COc3ccc(F)cc3C2=O)C1", "INHIBITION": 23.85},
      {"molecule": "CO[C@H]1CCN(Cc2cccs2)[C@@H]2CN(Cc3ccncc3)C[C@H]12", "INHIBITION": 61.3},
      {"molecule": "O=C1NC2(Cc3ccccc31)CN(CC1CCNC1)C2", "note": "(stereo unspecified)", "INHIBITION": 46.6},
      {"molecule": "O=C(CCCn1cccn1)N1CCCC(n2cncn2)C1", "note": "(stereo unspecified)", "INHIBITION": 12.9},
      {"molecule": "CCOC(=O)N1CCN(C(=O)c2sc(-c3ccccc3)nc2C)CC1", "INHIBITION": 74.7},
      {"molecule": "CCOc1ccccc1C(=O)NCCc1ccoc1", "INHIBITION": 32.4},
      {"molecule": "Cc1noc(C(C)Nc2ccc(N3CCOCC3)cc2C)n1", "note": "(stereo unspecified)", "INHIBITION": 23.1},
      {"molecule": "CN(CCc1ccncc1)C1CCCN(Cc2noc(C3CC3)n2)C1", "note": "(stereo unspecified)", "INHIBITION": 14.8},
      {"molecule": "CCS(=O)(=O)N1CCc2ccc(NC(=O)NCc3ccccc3)cc21", "INHIBITION": -23.5},
      {"molecule": "Cn1c(=O)[nH]c2cc(C(=O)OCCCn3ccccc3=O)ccc21", "INHIBITION": 60},
      {"molecule": "COc1nsc2nc(C3CCCN3c3ncccn3)ccc12", "note": "(stereo unspecified)", "INHIBITION": 25.49},
      {"molecule": "Cc1c[nH]nc1C1CCN(C(=O)Cn2cccn2)C1", "note": "(stereo unspecified)", "INHIBITION": -9.32},
      {"molecule": "COCC(C)NC(=O)c1cncc(Br)c1", "note": "(stereo unspecified)", "INHIBITION": -26.4},
      {"molecule": "COCCN1CCC2(CC1)CC(N1CCOCC1)c1ccc(C)cc12", "note": "(stereo unspecified)", "INHIBITION": 48.4},
      {"molecule": "CCc1cnc(NCC2OCCc3ccccc32)nc1", "note": "(stereo unspecified)", "INHIBITION": 44.3},
      {"molecule": "COCCn1ccc(=O)c(OCC(=O)Nc2ccc(OC)c(Cl)c2)c1C", "INHIBITION": -38},
      {"molecule": "Cc1ccc(OCCC(=O)N2CCOCC2c2ncon2)cc1C", "note": "(stereo unspecified)", "INHIBITION": 21.6},
      {"molecule": "CN(C)CCN1CCO[C@H]2CN(C(=O)c3ccsc3)C[C@H]21", "INHIBITION": 6.67},
      {"molecule": "O=C(O)[C@@H]1CN(C(=O)CCC(F)(F)F)C[C@H]1c1ccncc1", "INHIBITION": 11.6},
      {"molecule": "Cc1nc(CN2CCC3(CCCN(Cc4cnn(C)c4)C3)C2=O)cs1", "note": "(stereo unspecified)", "INHIBITION": -0.912},
      {"molecule": "N[C@H]1CN(C(=O)c2ccc(Cl)cc2O)C[C@@H]1C1CC1", "INHIBITION": 61},
      {"molecule": "N#CCCN1CCN(S(=O)(=O)c2ccc(Cl)s2)CC1", "INHIBITION": 42},
      {"molecule": "CCOn1c(SC(C)C)nc2ccccc2c1=O", "INHIBITION": 56.3},
      {"molecule": "Cc1nc(CN(C)S(=O)(=O)c2ccccc2Br)no1", "INHIBITION": 58.1},
      {"molecule": "CCOC(=O)CCNC(=O)c1nc(OCC)ccc1Cl", "INHIBITION": 6.285},
      {"molecule": "O=C(CC1CCCC1)N1C[C@H](Oc2cccnc2)[C@H]2OCCC[C@H]21", "INHIBITION": -24.5},
      {"molecule": "CC(O)c1cccc(OCc2ccon2)c1", "note": "(stereo unspecified)", "INHIBITION": 74.3}
    ]}
  ]
}
